In the library only some 1.8% were active in any assay of this set; here they are far more common.
HEK293 tox: cytotoxicity in counter-screen for GLP-1R inverse agonists; 0.13% of 410,000 active; AID 624418; HEK293 cAMP-luciferase reporter cells, luminescence, 24 h; Potency, µM (titrated, usually from 38.3 µM), for the others: at the highest dose activity change, negative = inhibition, usual class: inhibitors;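 also: loss of luciferase light is scored as toxicity; % is scaled to controls: 0 for no effect and ±100 for the full control effect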
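MLSMR compounds, 24 hr on cells at 37 deg C/5% CO2; luminescence after luciferase reagent (12 min RT). Inhibition counted as the undesired cytotoxic outcome.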
GLP1R ag: agonists of human GLP-1 receptor | HEK293 GLP-1R CRE-luciferase, luminescence, 4-6 h; cells express a hypersensitive GLP-1R form | P43220 | 0.007% of 380,000 active | Potency, µM (titrated, usually from 45.6 µM), for the others: top-dose activation, usual class: activators; also: % of control where 0% means no effect
Target sequence (P43220 whole entry, looked up): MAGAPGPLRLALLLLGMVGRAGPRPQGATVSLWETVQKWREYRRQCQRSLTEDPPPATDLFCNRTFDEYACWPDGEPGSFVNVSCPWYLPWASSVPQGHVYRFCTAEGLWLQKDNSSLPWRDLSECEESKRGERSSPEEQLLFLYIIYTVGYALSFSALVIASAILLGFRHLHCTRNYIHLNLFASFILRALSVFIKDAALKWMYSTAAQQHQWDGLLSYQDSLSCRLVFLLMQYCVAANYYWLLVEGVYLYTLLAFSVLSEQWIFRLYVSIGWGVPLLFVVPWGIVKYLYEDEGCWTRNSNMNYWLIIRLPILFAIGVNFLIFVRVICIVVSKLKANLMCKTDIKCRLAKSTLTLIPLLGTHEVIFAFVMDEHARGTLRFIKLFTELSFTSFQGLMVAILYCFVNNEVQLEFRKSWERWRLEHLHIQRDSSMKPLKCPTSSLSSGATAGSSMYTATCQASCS
GLP1R inv ag: inverse agonists of human GLP-1 receptor; P43220; 1.6% of 410,000 active; Potency, µM (doses to about 38.3 µM), for inactives: at the top dose activity change, negative = inhibition, usual class: inhibitors; HEK293 GLP-1R CRE-luciferase, luminescence, 24 h; GLP-1R form is constitutively active; also: % is scaled to controls: 0 for no effect and ±100 for the full control effect; nearly all actives have a fitted effect of over 55% in size
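Luminescence readout: a drop in cAMP-driven luciferase signal flags inverse agonism at a constitutively active GLP-1R stably expressed in HEK293. Compound exposure lasted 24 hr at 37 deg C, 5% CO2.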
GCN5L2 inh: GCN5L2 (KAT2A) acetyltransferase inhibition. Q92830. GCN5L2 HAT assay, ThioGlo1 CoA-SH fluorescence. Potency, µM (doses to about 58.9 µM), for inactives: at the highest dose activity change, negative = inhibition, most hits filed as inhibitors. 0.21% of 390,000 active; also: % is scaled to controls: 0 for no effect and ±100 for the full control effect
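ThioGlo1-coupled HAT assay: 20nM GCN5L2, 70uM acetyl-CoA, 75uM H3(1-25) peptide, pH 7.5. Fluorescence read at 340/540nm at start and after 20 min at room temperature.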
RGS4 inh: inhibitors of human regulator of G protein signaling 4; Transcreener GDP fluorescence polarization, RGS4-accelerated GTP hydrolysis; P49798; 0.039% of 390,000 active; Potency, µM (doses to about 114 µM), inactives show at the top dose activity change, negative = inhibition, most hits filed as inhibitors; also: % is scaled to controls: 0 for no effect and ±100 for the full control effect; nearly all actives have a fitted effect of over 75% in size
Target sequence (P49798 whole entry, looked up): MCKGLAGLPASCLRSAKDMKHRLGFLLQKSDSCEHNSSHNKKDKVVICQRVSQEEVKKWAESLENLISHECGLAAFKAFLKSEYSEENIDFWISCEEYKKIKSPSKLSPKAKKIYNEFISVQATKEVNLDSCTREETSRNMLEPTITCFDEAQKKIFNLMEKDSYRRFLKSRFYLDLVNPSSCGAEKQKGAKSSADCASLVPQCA
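MLSMR compounds (23 nl, pin-transferred) preincubated 10 min at room temperature with a 500nM (2x) first reagent, then RGS4 at 900nM (2x) plus Transcreener GDP mix added; fluorescence polarization (620/688 nm) read before and after 90 min at 30 °C.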
PTHR1 ag: agonists of human PTHR1 parathyroid hormone receptor; Q03431; HEK293 GP2 PTHR1 cells, GloSensor cAMP luminescence, 1 h; Potency, µM (series often up to 115 µM), inactives show at the top dose activation, actives largely listed as activators; 0.075% of 410,000 active; AID 743266; also: nearly all actives have a fitted effect of over 55% in size
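HEK-293-derived GP2 cells expressing PTHR1 and a GloSensor cAMP reporter, 3,000/well, plated overnight, given luciferin plus IBMX (each 0.5 mM as added) for 1 h at 37 °C, then compound for 1 h at 37 °C. Luminescence was read after 15 min at room temperature.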
* hit, by the source's call; i = inactive; ? = inconclusive; · = no result given; [ ] = another dose, or the depositor's remark. Calls follow the shape of the dose curve; as a rule, active = well fitted curve in the direction sought with a large enough effect; inconclusive = small, poorly fitted or top-dose-only effect, or another doubt; inactive = no such curve, though single readings can be large; an effect the other way counts as inactive or inconclusive. Potency is read from the fitted curve at half-maximal effect.

SMILES | HEK293 tox | GLP1R ag | GLP1R inv ag | GCN5L2 inh | RGS4 inh | PTHR1 ag
Cc1ccc(S(=O)(=O)N2CCCC(C(=O)NCc3ccc4c(c3)OCO4)C2)cc1 (stereo not given) | -4% | 13% | ? | -1% | 8% | -8%
Nc1ccc(C(=O)N/N=C\c2ccc(OC(=O)c3ccccc3Cl)cc2)cc1 | 1% | 5% | 5% | -3% | 6% | -5%
COc1cc(NC(=O)c2ccc(S(=O)(=O)N(C)c3ccccc3)cc2)cc(OC)c1 | -12% | 2% | 10µM* | -12% | 7% | i
Cc1nc2ccc(NC(=O)c3ccc(Cl)c([N+](=O)[O-])c3)cc2s1 | -12% | 0% | 24% | 2% | -34% | -20%
CCCCN1C(=O)N(CCc2ccc(F)cc2)S(=O)(=O)c2cc(C(F)(F)F)ccc21 | 4% | 4% | 10µM* | -10% | 3% | -33%
Cc1ccc(NC(=O)N2CCCN(Cc3ccc(F)cc3)C2)cc1C | ? | -12% | 4µM* | -9% | -1% | i
CCCC1=Nc2cc(C(=O)NCCCOC(C)C)ccc2Sc2ccccc21 | -23% | 5% | 3% | -9% | -15% | -29%
CC1(C)CCC(C)(C)c2cc(C(=O)Nc3ccc(C(=O)O)cc3)ccc21 | · | · | · | ? | i | ·
Cc1ccc(S(=O)(=O)N(CC(=O)Nc2cccnc2)c2cc(Cl)ccc2C)cc1 | -26% | · | 10µM* | -14% | 7% | -17%
COc1ccc(C(C(=O)Nc2ccc3c(c2)OCO3)N(C)C(=O)Cc2c[nH]c3ccccc23)cc1 (stereo not given) | -9% | 7% | 2.2µM* | -7% | 12% | -8%
CN(C(=O)c1ccccc1Cl)C1CCCCC1 | 3% | 4% | 4% | -4% | 19% | i
Cc1ccc(SCC(=O)OC(C)C(=O)NCc2ccccc2)cc1 (stereo not given) | -6% | -4% | 2% | -10% | -7% | 1%
Cc1nc2ccc(NC(=O)c3cc(S(=O)(=O)N(C)c4ccccc4)ccc3Cl)cc2s1 | -1% | 9% | ? | -2% | -11% | -20%
COc1ccc(C(=O)N/N=C/c2ccc(OC)c(CN3CCCc4ccccc43)c2)cc1 | 6% | 0% | 10µM* | -4% | 2% | i
O=C(Nc1ccc(Cl)c(Cl)c1)Nc1cc(C(=O)NC2CC2)ccc1Cl | · | · | · | 26% | · | ·
Cc1cccc(C)c1NC(=O)CNC(=O)CCC(=O)c1cccs1 | -8% | 7% | 8% | -2% | 11% | -17%
CC(=O)C1=NN(c2ccc(Cl)cc2)C(c2ccc3c(c2)OCO3)N(C(C)=O)N1C (stereo not given) | -15% | 9% | ? | -9% | 8% | -26%
COc1ccc(CNc2ncnc3c2c(-c2ccccc2)cn3-c2ccccc2)cc1 | 0% | · | 6.3µM* | -4% | -7% | i
O=c1cc(COc2ccc(Cl)cc2Cl)nc2scc(-c3ccccc3)n12 | 19% | -3% | 5% | ? | 16% | -6%
C=CCSSSCC=C | · | -2% | · | 22µM* | · | ·
COc1cc(SC)ccc1C(=O)NCCOc1ccc(Cl)cc1 | -4% | 9% | ? | -3% | 1% | -28%
CN(C(=O)CSc1cc(C(=O)c2nccn2C)c2ccccc2n1)c1ccccc1 | ? | 6% | 10µM* | -14% | -8% | -14%
CC(C)c1cccc(C(C)C)c1NC(=O)c1ccc(-c2cc(Cl)ccc2Cl)o1 | 2% | -6% | 14% | · | · | i
Cc1cccc(-n2c(CCc3ccccc3)nnc2SCC(=O)c2ccccc2)c1 | ? | -2% | 5µM* | -9% | ? | -14%
Fc1ccc2c(c1)Sc1ccc(Cl)cc1CC2N1CCN(CCC2OCCO2)CC1 (stereo not given) | ? | 17% | 3.5µM* | · | 11% | -2%
SMILES | HEK293 tox | GLP1R ag | GLP1R inv ag | GCN5L2 inh | RGS4 inh | PTHR1 ag
Cc1cc(Nc2ccc3c(c2)OCCO3)c2cccc(C)c2n1 | 8.9µM* | 4% | ? | -1% | 10% | i
c1ccc2nc3c(nc2c1)c1ccccc1n3CCN1CCOCC1 | 5% | 0% | -2% | 1% | 6% | i
COCC1CCCN(C(=O)c2ccc3oc(Cc4ccc(Cl)cc4)nc3c2)C1 (stereo not given) | -16% | 4% | 10µM* | -31% | 6% | -26%
CC1(C)Cc2c(sc(NC(=O)COc3ccc(Cl)cc3)c2C#N)C(C)(C)N1 | 0% | 17% | 5.6µM* | -2% | -26% | i
Cc1ccccc1-c1ccc2c(c1)O[C@@H](CN(C)C(=O)Nc1ccc(C(F)(F)F)cc1)[C@H](C)CN([C@@H](C)CO)S2(=O)=O | -9% | 6% | 6.3µM* | · | · | -23%
O=[N+]([O-])c1cccc(/C=N/NC2=NCCCCC2)c1 | 4% | -1% | 7% | -1% | 2% | 28%
CCOC(=O)c1c(C)nc2sc(C(=O)Nc3ccc(C(C)=O)cc3)c(N)c2c1-c1ccc(OC)cc1 | 340% | 4% | 8.9µM* | -6% | -9% | 0%[57.5 µM]
O=C(c1cc2cc(Cl)ccc2[nH]1)N1CCN(Cc2ccc3c(c2)OCO3)CC1 | -17% | -3% | 11µM* | -5% | -34% | -12%
NC(=O)[C@@H]1CC2(CC(c3cccc(NC(=O)CC(c4ccccc4)c4ccccc4)c3)=NO2)CN1C(=O)COc1ccc(Cl)cc1 (stereo not given in full) | -21% | 2% | 11µM* | -11% | 9% | i
Oc1ccc(-c2nc3ccc4ccccc4c3c3c2CCC3)cc1O | ? | -11% | 4µM* | 0% | 25% | i
Cc1cc(Br)c(NC(=O)CN2C(=O)NC3(CCOc4ccccc43)C2=O)c(Br)c1 (stereo not given) | 20% | -1% | -18% | · | · | -34%
CC1CCN(CCCCOc2ccc(C(C)(C)C)cc2)CC1 | -24% | -4% | ? | -3% | -6% | i
CC(C)C[C@@H]1COc2cccc(N3CCN(Cc4ccccc4F)CC3)c2S(=O)(=O)N1 | 2% | -2% | ? | · | · | -82%
CCOC(=O)c1c2c(n(Cc3ccccc3)c1C)C(=O)C(=O)c1ccccc1-2 | 5µM* | -22% | ? | · | -3% | -28%
COc1cc2cc(CNc3ccccc3)c(=O)n(CC(=O)Nc3ccccc3)c2cc1OC | 63% | · | -17% | -18% | -11% | i
CN=C1c2cc3cc(OC)ccc3n2CCN1Cc1ccccc1 | -15% | 10% | 5µM* | -18% | -12% | i
